Counter-ions that a name gives are not always drawn. Values without a mark were called inactive. Cut-off read from the data, not from the text of the source: active = 2 or more and inactive = the rest.
System: S. cerevisiae BY4741 (wild-type), vegetative growth in YPD
Assay: growth sensitivity score (doubling time z-score vs DMSO controls); higher = slower growth, strongly negative scores also mark growth inhibition (complete suppression), active = hit call of the paper
Method in brief: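 Saccharomyces cerevisiae strains BY4741 and AD1-9 were seeded in rich medium in microtiter plates at an OD600 of 0.065. Compounds were added at a 1:100 dilution of DMSO stock. Optical density was read every 15 min for 24 hours on a Tecan GENios reader. Average doubling time was the time taken to reach a set generation point divided by generation number, and the growth sensitivity score was (compound mean − DMSO-control mean)/DMSO-control SD, using eight DMSO controls per experiment.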

Row | Compound | growth sensitivity score
1 | CC(C)NCC(O)c1ccc(NS(C)(=O)=O)cc1 (stereo not given) [Sotalol hydrochloride] (stock concentration (mM, diluted 1:100): 8.8) | -1.04
2 | C[C@H](CCC(=O)O)[C@H]1CC[C@H]2[C@@H]3C(=O)C[C@@H]4CC(=O)CC[C@]4(C)[C@H]3CC(=O)[C@]12C [Dehydrocholic acid] (stock concentration (mM, diluted 1:100): 10) | -0.69
3 | Nc1nc(Cl)nc2c1ncn2[C@H]1C[C@H](O)[C@@H](CO)O1 [2-Chloro-2-Deoxyadenosine] (stock concentration (mM, diluted 1:100): 10) | -0.67
4 | CCC(=O)NS(=O)(=O)c1ccc(-c2c(-c3ccccc3)noc2C)cc1 [Parecoxib] (stock concentration (mM, diluted 1:100): 9.8) | -0.35
5 | Nc1nc2ccc(Cl)cc2c2nc(-c3ccco3)nn12 (stock concentration (mM, diluted 1:100): 10) | 5.26 (active)
6 | Nc1nc(Cl)nc2c1ncn2[C@@H]1O[C@H](CO)[C@@H](O)[C@H]1O [2-Chloroadenosine] (stock concentration (mM, diluted 1:100): 10) | -1.07
7 | O=c1c(O[C@@H]2O[C@H](CO)[C@@H](O)[C@H](O)[C@H]2O)c(-c2ccc(O)c(O)c2)oc2cc(O)cc(O)c12 [Isoquercetrin] (stock concentration (mM, diluted 1:100): 10) | 0.03
8 | Clc1ccc(CO/N=C(\Cn2ccnc2)c2ccc(Cl)cc2Cl)c(Cl)c1 [Oxiconazole nitrate] (stock concentration (mM, diluted 1:100): 10) | 66.3 (active)
9 | COc1ccc(C(=O)NCc2ccc(OCCN(C)C)cc2)cc1OC [Itopride hydrochloride] (stock concentration (mM, diluted 1:100): 8.2) | -0.67
10 | COc1ccc(CC(C)NCC(O)c2ccc(O)c(NC=O)c2)cc1 (stereo not given) [Formoterol fumarate dihydrate] (stock concentration (mM, diluted 1:100): 7) | -0.1
11 | CC(=O)N1CCN(c2ccc(OCC3COC(Cn4ccnc4)(c4ccc(Cl)cc4Cl)O3)cc2)CC1 (stereo not given) [Ketoconazole] (stock concentration (mM, diluted 1:100): 10) | 35.3 (active)
12 | Cc1cccc(C)c1NC(=O)C(C)N (stereo not given) [Tocainide] (stock concentration (mM, diluted 1:100): 10) | -0.53
13 | CC(=O)SCC(Cc1ccccc1)C(=O)NCC(=O)OCc1ccccc1 (stereo not given) [Acetorphan] (stock concentration (mM, diluted 1:100): 10) | 0.93
14 | CSc1nc2cc(Cl)c(Oc3cccc(Cl)c3Cl)cc2[nH]1 [Triclabendazole] (stock concentration (mM, diluted 1:100): 10) | 168 (active)
15 | CCOC(=O)C1=C(C)NC(C)=C(C(=O)OC)C1c1cccc([N+](=O)[O-])c1 (stereo not given) [Nitrendipine] (stock concentration (mM, diluted 1:100): 10) | 1.09
16 | COc1ccccc1OCC(O)CN1CCN(CC(=O)Nc2c(C)cccc2C)CC1 (stereo not given) [Ranolazine dihydrochloride] (stock concentration (mM, diluted 1:100): 8.6) | -0.31
17 | CCOC(=O)OC(C)OC1=C(C(=O)Nc2ccccn2)N(C)S(=O)(=O)c2ccccc21 (stereo not given) [Ampiroxicam] (stock concentration (mM, diluted 1:100): 10) | -0.19
18 | CN(C)CC[C@@H](c1ccc(Br)cc1)c1ccccn1 [Dexbrompheniramine maleate] (stock concentration (mM, diluted 1:100): 7.3) | -1.48
19 | CNNCc1ccc(C(=O)NC(C)C)cc1 [Procarbazine hydrochloride] (stock concentration (mM, diluted 1:100): 8.6) | 0.69
20 | COc1cc(-c2ccc(=O)[nH]n2)ccc1OC(F)F [Zardaverine] (stock concentration (mM, diluted 1:100): 11.7) | 1.71

From the supplement of paper PMC3414501
